Among all 85,000 compounds or so, about 5,100 (6%) were called active. Many of the other results were omitted from the sample, so actives are more common in it than they were. Unmarked numbers belong to inactive results.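 How the source made its calls: active means viability at or below 40%; inactive means viability above 40%.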
Experiment: proliferation blockers of H69AR lung cancer cells, primary screen, cell-based, human, 86K library (AID 598);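 further: multidrug resistant small cell line overexpressing MRP-1 efflux transporter; 100% = mean luminescence of untreated control wells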
Conditions: H69AR lung tumor viability, ATP luminescence, 72 h; at 10 µM; active compounds read low

Going from `CCCNC(=O)CN(Cc1ccccc1F)S(=O)(=O)c1ccc(C)cc1` to `CCN(CC)C(=O)CN(c1cccc(OC)c1)S(=O)(=O)c1ccc(C)cc1`, the viability falls from 98.5% to 82.3%.

First: CC1Cc2ccccc2N1C(=O)c1cc2sccc2n1Cc1ccccc1 (stereo not given)
Second: CC1Cc2ccccc2N1C(=O)CSc1nc2ccccc2o1 (stereo not given)
The viability of the first is higher: 90.3% for the first, 74.2% for the second.

Going from `O=C(CSCc1ccc(Cl)cc1)N1CCCCC1` to `O=C(CN1CCCCC1)N1c2ccccc2Sc2ccc(C(F)(F)F)cc21`, the viability falls from 93.6% to 86.8%.

Going from `Cc1cc(NC(=O)CCC(=O)N(CC(=O)NCC2CCCO2)c2ccccc2C)no1` (stereo not given) to `COc1ccc(N(CC(=O)NC2CCCCC2)C(=O)CNC(=O)c2ccco2)c(OC)c1`, the viability falls from 100% to 97.8%.

Compared with `COCCNC(=O)Cn1cc(C(=O)c2cccs2)c2ccccc21`, `CCN(CC)S(=O)(=O)c1cccc(C(=O)NCC(=O)OCC(=O)NCc2ccccc2)c1` is lower in viability: 88.3% for the first, 87.6% for the second.

Compared with `COc1ccccc1C(=O)n1nc(-c2ccccc2)nc1N`, `COc1ccc(C(=O)n2nc(-c3ccc(Cl)cc3)nc2N)cc1OC` is lower in viability: 90.3% for the first, 83.9% for the second.

Compared with `N#CC1=C(SCc2ccc(C#N)cc2)N=C(N)C(c2nc(-c3ccccc3)cs2)C12CCCCC2` (stereo not given), `N#CCSc1nc2c(c(=O)n1Cc1ccccc1)C1(CCCC1)Cc1ccccc1-2` is higher in viability: 56.8% for the first, 80.7% for the second.

Going from `COc1ccc(OC)c(-n2nnnc2SCC(=O)Nc2cc(C)ccc2OC)c1` to `CCn1c(COc2ccc(OC)cc2)nnc1SCC(=O)Nc1cc(OC)ccc1OC`, the viability falls from 75.6% to 71.4%.

Going from `CC(C)c1nc2ccc(C(=O)O)cc2[nH]1` to `Cc1nc2ccc(C(=O)O)cc2[nH]1`, the viability falls from 94.4% to 91.7%.

`COc1ccc(C(=O)N(Cc2ccc(N(C)C)cc2)C2CCS(=O)(=O)C2)cc1` (stereo not given) and `COc1cc(C(=O)N(Cc2ccc(N(C)C)cc2)C2CCS(=O)(=O)C2)cc(OC)c1OC` (stereo not given) are the same in viability: 80.1% for the first, 80.1% for the second.

Compared with `CC(=O)c1cccc(NC(=O)N2CCCC2C(=O)NCCc2ccccc2)c1` (stereo not given), `COc1cccc2cc(C(=O)N3CCN(C(=O)c4ccccc4)CC3)c(=O)oc12` is lower in viability: 91.7% for the first, 89.3% for the second.

Going from `COc1nc(NC2CCCCC2)nc(N2CCCCCC2)n1` to `CCn1c(SCC(=O)NCC2CCCO2)nc2cc(S(=O)(=O)N3CCCCC3)ccc21` (stereo not given), the viability rises from 61.9% to 96.9%.

Compared with `Nc1c(-c2ccc(F)cc2)cnn1C1CCS(=O)(=O)C1` (stereo not given), `O=S(=O)(NC1CCCCC1)c1ccc(F)c2ccccc12` is lower in viability: 98% for the first, 86.6% for the second.

Going from `CC(C)(C)C(=O)c1cnc(Nc2ccccc2)s1` to `CCNc1nc(NC(C)C)nc(OCCOC(=O)c2ccccc2)n1`, the viability rises from 55% to 83.5%.

Compared with `CCOC(=O)CSc1nc2ccc(C)cc2[nH]1`, `CCOC(=O)c1ccc2c(c1)nc(SCC(=O)NC(C)C)n2CC` is lower in viability: 89.4% for the first, 84% for the second.

First: COc1ccc(/C(N)=N/OC(=O)Oc2ccccc2)cc1
Second: COc1ccc(C(=O)Nc2ccc(S(=O)(=O)NC(C)C)cc2)cc1
The viability of the first is lower: 82.6% for the first, 97.9% for the second.

Going from `Cc1cccc(NC(=O)CSc2nnc(-c3ccco3)o2)c1` to `Cc1ccc(NC(=O)CCN2CCc3ccccc3C2)cc1`, the viability falls from 96.2% to 79.4%.

Going from `CC1(C)NC(=O)N(CCCCSc2ccc(Cl)cc2)C1=O` to `Cc1nc(NC(=O)CN(C)S(=O)(=O)c2ccc(Cl)cc2)sc1C`, the viability falls from 79% to 61.4%.

First: COc1ccc(CSc2nc(N3CCOCC3)c3c(c2C#N)CC(C)(C)OC3)cc1
Second: CC(C)c1nc(N2CCOCC2)c(C#N)c2c1COC(C)(C)C2
The viability of the first is higher: 92.7% for the first, 79.6% for the second.

First: CCc1ccc(C2C(C#N)=C(N)Oc3n[nH]c(CC(=O)OC)c32)cc1 (stereo not given)
Second: CCOC(=O)c1[nH]c2c(c1C)C(=O)CC(c1ccc(N(C)C)cc1)C2 (stereo not given)
The viability of the first is lower: 92.7% for the first, 100% for the second.

Going from `O=C(Nc1ccc2c(c1)OCCO2)C(c1ccc(F)cc1)N1CCCCC1` (stereo not given) to `CCOc1cccc(NC(=O)Cn2nc(-c3ccc4c(c3)OCCO4)ccc2=O)c1`, the viability falls from 99.9% to 69.3%.

First: Cc1ccc(OCc2nnc(NC(=O)OCC(C)C)s2)cc1
Second: Cc1ccc(CNC(=O)COc2ccc(S(=O)(=O)NC(C)C)cc2)cc1
The viability of the first is higher: 102% for the first, 98.1% for the second.

First: CCS(=O)(=O)c1ccc2oc(SCC(=O)N3c4ccccc4CC3C)nc2c1 (stereo not given)
Second: CC1CC(C)CN(CC(=O)N2c3ccccc3CCc3ccccc32)C1 (stereo not given)
The viability of the first is lower: 63.3% for the first, 82.7% for the second.

Compared with `CCOC(=O)/C(C#N)=C\c1c(C)cc(C)c(COC(C)=O)c1C`, `CCc1c(C)sc(NC(=O)c2cccs2)c1C(N)=O` is higher in viability: 95.1% for the first, 99.7% for the second.

Compared with `CCNC(=O)NC(=O)C(C)OC(=O)c1cc(S(=O)(=O)N2CCCCCC2)ccc1OC` (stereo not given), `CCCCNC(=O)C1CCCN(S(=O)(=O)c2ccc(S(=O)(=O)NCC(C)C)cc2)C1` (stereo not given) is higher in viability: 84.3% for the first, 90.8% for the second.

First: CC(N=Cc1nc(-c2ccccc2)oc1O)c1ccccc1 (stereo not given)
Second: Cc1ccc(-c2nc3c(cnn3-c3ccccc3)c(=O)o2)cc1
The viability of the first is higher: 94.3% for the first, 79.6% for the second.

Compared with `Cc1ccc(S(=O)(=O)N2CCC(C(=O)NCC3CCCO3)CC2)cc1` (stereo not given), `Cc1cccc(N2CCN(C(=O)C3CCN(S(=O)(=O)c4cnc[nH]4)CC3)CC2)c1C` is lower in viability: 105% for the first, 93.6% for the second.

Compared with `COc1cccc(NC(=O)CN2CCN(c3nc(-c4cccc(OC)c4)cs3)CC2)c1`, `O=C(c1ccccc1Oc1ccccc1)N1CCN(c2ccc(F)cc2)CC1` is higher in viability: 93.2% for the first, 100% for the second.

Compared with `COc1cc2c(cc1OC)C(C(=O)NCc1ccco1)C1c3ccccc3CCN1C2=O` (stereo not given), `COc1ccc(-c2cc(C(=O)NCc3ccco3)no2)cc1OC` is higher in viability: 92.7% for the first, 100% for the second.

Compared with `COc1cccc(N=c2oc3c(C)ncc(CO)c3cc2C(N)=O)c1`, `COc1ccc(/C=C/C(=O)Nc2c(C)nn(C)c2C)cc1COc1ccc(Br)cc1` is lower in viability: 68% for the first, 57.5% for the second.

First: CCCCn1c(SCC(=O)N2CCC(C(=O)OCC)CC2)nc2cc(S(N)(=O)=O)ccc21
Second: CC(C)CCNC(=O)Cn1c(=O)oc2cc(S(=O)(=O)N3CC(C)CC(C)C3)ccc21 (stereo not given)
The viability of the first is higher: 48.4% for the first, 40.8% for the second.

First: COC(=O)c1ccc(NC(=O)C23CC4CC(C2)CC(n2cnc(Cl)n2)(C4)C3)cc1
Second: COC(=O)c1ccccc1NC(=O)CSc1nnnn1C
The viability of the first is lower: 72.7% for the first, 95.3% for the second.

First: CCCOC(=O)c1[nH]c2c(c1C)C(=O)CC(c1cc(OC)c(OC)c(OC)c1)C2 (stereo not given)
Second: COc1cc2c(cc1OC)C(C(C)C)=NC(C)(C)C2
The viability of the first is lower: 80.3% for the first, 88.9% for the second.

Going from `O=C(Nc1ccccc1N1CCN(C(=O)c2ccccc2)CC1)c1ccc2c(c1)OCO2` to `Cc1cc(C)nc(N2CCN(c3ncnc4c3oc3ccccc34)CC2)n1`, the viability rises from 81.8% to 103%.

First: O=C1CSC(c2cccc(F)c2)N1c1ccc(O)cc1 (stereo not given)
Second: CN(C)S(=O)(=O)c1cccc(C(=O)Nc2cccnc2)c1
The viability of the first is higher: 101% for the first, 89.9% for the second.

Going from `Cc1oc(-c2ccccc2Cl)[n+]([O-])c1C` to `Cc1[nH][nH]c(=O)c1N=Nc1ccccc1`, the viability rises from 85.9% to 91.5%.

First: CCN1CCN(C(=O)C2(NC(=O)Nc3cccc(F)c3)CCCCC2)CC1
Second: CCN1CCN(c2ncnc3c2oc2nc(C)c4c(c23)CC(C)(C)OC4)CC1
The viability of the first is higher: 90.9% for the first, 81.8% for the second.

First: C/C(=N\NS(=O)(=O)c1ccc(Br)cc1)c1cccs1
Second: Cc1ccc(-n2ncc3c2ncn2nc(-c4ccco4)nc32)c(C)c1
The viability of the first is higher: 110% for the first, 78.6% for the second.

In the case of `COc1ccc(C(=O)n2nc(-c3ccc(C)cc3)nc2N)cc1OC`, the viability is reported as 22% (active).
With `COC(=O)Nc1nc2ccc(Sc3ccccc3)cc2[nH]1` the viability was 17.5% (active).
In the case of `Cc1ccc(CN(C(=O)c2sc3ccccc3c2Cl)C2CCS(=O)(=O)C2)cc1` (stereo not given), the viability is reported as 18.5% (active).
For `CC1=C/C(=N\OS(=O)(=O)c2ccccc2)C=CC1=O`, the viability was 0.69% (active).
With `CO/N=C(/CS(=O)(=O)c1ccc(Br)cc1)c1ccc(OC)cc1` the viability was 31.4% (active).
With `CC1(C)Cc2c(C#N)c(SCc3nc4ccccc4[nH]3)nc(N3CCOCC3)c2CO1` the viability was 37.1% (active).
With `CC1Cc2ccccc2N1C(=O)CSc1nnc(-c2ccc(S(=O)(=O)N3CCCCC3)cc2)o1` (stereo not given) the viability was 29.4% (active).
In the case of `Cc1ccc(NC(=S)NC(NC(=O)Cc2cccc3ccccc23)C(Cl)(Cl)Cl)cc1` (stereo not given), the viability is reported as 0.99% (active).
For `COc1ccc([N+](=O)[O-])cc1C1NN=C(c2cccc3ccccc23)S1` (stereo not given), the viability was 27.1% (active).
In the case of `COc1ccc(C2=NOC(C(=O)NCc3ccco3)C2)cc1OC` (stereo not given), the viability is reported as 28.7% (active).
For `CCCCn1c(SCc2ncc(-c3ccccc3)o2)nc2cc(S(N)(=O)=O)ccc21`, the viability was 14% (active).
In the case of `CCCOC(=O)c1[nH]c2c(c1C)C(=O)CC(c1cccs1)C2` (stereo not given), the viability is reported as 34.2% (active).
With `Cc1cccc(N2CCN(C(=O)c3cnn4c(C(F)F)cc(-c5ccccc5)nc34)CC2)c1C` the viability was 28.9% (active).
With `Cc1[nH][nH]c(=O)c1C(c1ccc(-c2ccc(Cl)cc2)o1)c1c(C)[nH][nH]c1=O` the viability was 1.92% (active).
In the case of `O=C(CN1CCCCCC1)N1c2ccccc2Sc2ccc(C(F)(F)F)cc21`, the viability is reported as 36.8% (active).
With `CC(C)c1nc2oc3c(N4CCN(C)CC4)ncnc3c2c2c1CCC2` the viability was 33.7% (active).
With `CCn1nc(C)c(NC(=O)/C=C/c2ccc(OC)c(COc3ccc(Br)cc3)c2)c1C` the viability was 28.8% (active).
For `Cc1ccc(-n2ncc3c(=O)n(-c4ccc(C)c(C)c4)c(-c4ccco4)nc32)cc1`, the viability was 31.3% (active).
In the case of `CCN(CC)S(=O)(=O)c1cccc(C(=O)Nc2ccccc2)c1`, the viability is reported as 38.5% (active).
